# Screening data (PubChem)
# Compounds with a hit are over-represented: about 5.9% of the library has one in this group of screens.
# GAA850 FXN act: increases GAA850 frataxin promoter reporter activity; HEK293 lucGAA850 FXN promoter luciferase reporter, 24 h; percent of 10 µM SAHA response; activation, % at 6 µM; 360,000 compounds, 0.56% hits; AID 540364;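 active = activation above the average of all compounds screened plus 3 SD, cutoff fixed separately per campaign, cut at about 7.5% in these data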;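 also: 0% = DMSO wells and 100% = 10 µM SAHA wells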
# AHR act: human AHR activation; P35869; AHR-responsive luciferase reporter cells, luminescence; activation, % at 5 µM; 320,000 compounds, 2.5% hits; in the data active = activation above about 47%;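 also: 0% = vehicle wells and 100% = reference agonist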
# Target sequence (P35869 whole entry, looked up): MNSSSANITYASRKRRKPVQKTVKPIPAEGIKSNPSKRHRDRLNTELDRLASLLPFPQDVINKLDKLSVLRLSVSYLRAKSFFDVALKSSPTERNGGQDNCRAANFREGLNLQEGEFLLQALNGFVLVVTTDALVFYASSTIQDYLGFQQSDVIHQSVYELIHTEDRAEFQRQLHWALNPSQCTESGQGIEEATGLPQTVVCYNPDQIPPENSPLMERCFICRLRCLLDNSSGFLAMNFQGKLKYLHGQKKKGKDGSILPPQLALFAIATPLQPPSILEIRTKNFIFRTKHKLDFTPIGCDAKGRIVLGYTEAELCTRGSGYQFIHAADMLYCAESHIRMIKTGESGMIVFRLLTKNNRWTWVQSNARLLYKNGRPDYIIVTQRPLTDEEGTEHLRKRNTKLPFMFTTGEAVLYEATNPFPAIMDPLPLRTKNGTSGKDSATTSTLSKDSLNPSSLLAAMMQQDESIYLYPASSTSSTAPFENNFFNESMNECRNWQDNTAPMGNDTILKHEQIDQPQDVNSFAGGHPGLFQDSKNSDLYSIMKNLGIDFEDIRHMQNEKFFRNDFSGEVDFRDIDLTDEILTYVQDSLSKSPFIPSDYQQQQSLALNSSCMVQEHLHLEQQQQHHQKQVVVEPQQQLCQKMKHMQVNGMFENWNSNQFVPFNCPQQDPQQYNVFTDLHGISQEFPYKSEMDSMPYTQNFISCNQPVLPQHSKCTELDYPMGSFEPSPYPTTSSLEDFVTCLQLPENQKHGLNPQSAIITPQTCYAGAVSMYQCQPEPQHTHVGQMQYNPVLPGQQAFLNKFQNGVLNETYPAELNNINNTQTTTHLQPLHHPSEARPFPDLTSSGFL
# HSP90 inh: inhibitors of HSP90 luciferase refolding in rabbit reticulocyte lysate; 290,000 compounds, 0.91% hits; luciferase refolding luminescence, 3 h; inhibition, % at 5.6 µM; AID 1789;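 active = inhibition above the screen-wide mean plus 3 SD, computed separately per campaign, cut at about 16% in these data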;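 also: 0% = DMSO wells and 100% = 60 µM geldanamycin wells; inhibitors lower the luminescence because luciferase stays unfolded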
# HSF1 activator: increases HSF-1 driven luciferase reporter signal; NIH3T3-HGL HSF-1 luciferase reporter, MG132, 8 h; 100% = twice DMSO control signal; activation, % at 9 µM; 300,000 compounds, 1.7% hits; AID 504408;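 active = mean replicate activation of at least 50% with a set share of replicates each reaching 50%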;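 also: 0% = median of the neutral control wells and 100% = twice that signal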
# DAX1 inh: inhibitors of human orphan nuclear receptor DAX1 (NR0B1). P51843. HEK293 Gal4-DAX1 luciferase reporter, luminescence. inhibition, % at 6.75 µM. 340,000 compounds, 0.99% hits. AID 504766;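 active = inhibition above the mean over all tested compounds plus 3 SD, cut at about 4.2% in these data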;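 also: 0% = DAX1-transfected cells with DMSO and 100% = empty-vector control cells with DMSO; inhibition shows as a rise in luminescence from relieved DAX1 repression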
# HSF1 inh: HSF1 inhibition | NIH3T3-HGL HSE-luciferase, MG132-induced, luminescence 8 h; active compounds read low | activity change, negative = inhibition, % at 7.5 µM (by protocol) | 300,000 compounds, 0.77% hits | AID 2098;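 active = more than half of replicate wells show activity change below -50%, luminescence cut by over half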;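 also: luciferase reports HSF-1 transcriptional activity via heat shock element; 0% = median of DMSO wells and -100% = zero luminescence signal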
# AHR act confirm: confirmation of human aryl hydrocarbon receptor activators. shares compounds with AHR act. human cells, AHR-responsive luciferase reporter, luminescence. activation, % at 9 µM. 2,300 compounds, 87% hits. AID 2845; in the data active = activation above about 49%;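 also: HepG2 hepatoma cells carrying a DRE-driven firefly luciferase reporter; 0% = vehicle wells and 100% = reference agonist wells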
# PXR counter: activates human PXR in AHR activator counter-screen; shares compounds with AHR act; cell-based PXR reporter, luciferase luminescence; activation, % at 11.6 µM; 2,300 compounds, 88% hits; AID 434939; in the data active = activation above about 11%;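 also: human hepatoma DPX-2 cells expressing full-length human PXR; 0% = DMSO and 100% = reference agonist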
# GAA30 FXN cntr: GAA30 FXN promoter activation counter-screen; shares compounds with GAA850 FXN act; HEK293 lucGAA30 FXN promoter luciferase, 24 h; DMSO = 0%, 5 µM ipriflavone = 100%; activation, % at 6 µM; 1,900 compounds, 66% hits;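 active = mean activation above the mean of solvent-only control wells plus 3 SD, cut at about 22% in these data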;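 also: counterscreen of GAA850 promoter hits where activity marks nonselective or luminescence artifacts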
# FXN GAA850 conf: confirmation of GAA850 frataxin (FXN) promoter activators. HEK293 lucGAA850 FXN promoter luciferase reporter, 24 h; 100% = activation by SAHA. activation, % at 6 µM. 1,900 compounds, 86% hits. shares compounds with GAA850 FXN act. AID 588351;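 active = mean activation above a set limit taken from the primary screen, cut at about 8% in these data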;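 also: 0% = DMSO wells and 100% = 10 µM SAHA wells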
# An asterisk follows results filed as active; x = no result given; ! = not confirmed by another sample.
SMILES,GAA850 FXN act,AHR act,HSP90 inh,HSF1 activator,DAX1 inh,HSF1 inh,AHR act confirm,PXR counter,GAA30 FXN cntr,FXN GAA850 conf
CC(=O)N(/N=C/c1ccc(C)cc1)c1nc(CCl)cs1,-1,3,7,-3,0,-3,x,x,x,x
Cc1cc(C)n2nc(-c3cccc(Br)c3)cc2n1,9.1*,107*,0,29,4.8*,11,129*,18*,107*,44*
Cn1c(=O)c2nc(-c3ccccc3)oc2c2ccccc21,12*,104*,-1,15,1,0,120*,22*,44*,24*
NC(=S)c1ccc[n+]([O-])c1,1,x,x,x,0,x,x,x,x,x
N#Cc1ccccc1S(=O)(=O)N1CCN(c2nc(-c3cccnc3)nc3ccccc23)CC1,-5,x,x,x,-2,x,x,x,x,x
Nc1c(C(=O)c2ccc(Br)cc2)oc2ccccc12,7.7*,122*,-1,5,2,-1,176*,x,93*,34*
Cc1ccc(C(=O)OCC(=O)NCCNC(=O)COC(=O)c2ccc(C)s2)s1,-3,-1,x,-18,-1,-2,x,x,x,x
COc1cccc2sc3cc(NCc4ccc(C)o4)ccc3c(=O)c12,7.7*,96*,x,x,1,x,95*,55*,88*,34*
c1ccc2[nH]c(-c3ccnc4ccccc34)nc2c1,9.4*!,90*,0,24,-1,10,156*,26*,65*,19*
c1ccc2c(-c3nc(-c4ccncc4)no3)cccc2c1,10*,99*,-1,78*,1,36,114*,15*,101*,32*
O=C(Nc1ccc2c(c1)OCO2)c1ccc(Br)s1,20*,131*,10,34,2,23,93*,25*,108*,38*
COc1cccc(/C=C/c2ccc3cccc(O)c3n2)c1,8.7*,83*,-2,4,1,-7,120*,22*,4,29*
CC(C)(C)c1ccc(C(O)c2ncc(-c3cccc(F)c3)[nH]2)cc1 (stereo not given),1,x,x,x,x,x,x,x,x,x
O=c1c2ccccc2nc(SCc2nc3ccccc3s2)n1CCCO,14*,89*,0,47,0,41,107*,52*,102*,43*
Cc1cc(NCCCn2ccnc2)n2nc(-c3ccc(Cl)cc3)cc2n1,6,134*,3,12,0,8,110*,18*,x,x
Nc1cccc2c1C(=O)N(CCOc1ccc(F)cc1)C2=O,8.1*,98*,8,62*,1,39,87*,29*,106*,26*
C/C(=N\NC(=S)NC(C)C)c1ccc(-n2ccnc2)cc1,1,122*,4,-8,0,-9,77*,14*,x,x
CCOc1ccc(CCNC(=O)C(O)c2ccccc2)cc1 (stereo not given),0,2,-3,-10,0,2,x,x,x,x
COc1ccc(N2C(=O)N3[C@H](c4ccc(Cl)cc4)[C@@H]4C(=O)N(C5CCCCC5)C(=O)[C@@H]4[C@]3(Cc3ccc(Cl)cc3)C2=O)cc1,7.9*,0,-3,9,2,8,x,x,31*,12*
CCN(CC(=O)Nc1ccc2c(c1)OCCO2)C(=O)/C=C/c1ccc([N+](=O)[O-])cc1,-1,-2,x,x,0,x,x,x,x,x
C=CCOCC(O)CS(=O)(=O)Cc1ccc(Cl)cc1 (stereo not given),1,0,4,-4,0,-3,x,x,x,x
CCOc1ccc2c(c1)c1nc3ccccc3nc1n2C,7.7*,x,-2,17,0,8,x,x,74*,21*
Cc1ccc(C)c(NC(=O)c2ccccn2)c1,2,-3,0,24,0,10,x,x,x,x
Nc1nc(-c2ccccc2)cc(-c2ccccc2O)n1,9.3*,82*,6,39,-1,30,174*,22*,53*,48*
COc1ccc(-c2[nH]ncc2CNCC(C)(C)N2CCOCC2)cc1F,1,4,1,-6,2,0,x,x,x,x
SMILES,GAA850 FXN act,AHR act,HSP90 inh,HSF1 activator,DAX1 inh,HSF1 inh,AHR act confirm,PXR counter,GAA30 FXN cntr,FXN GAA850 conf
N#Cc1cc(-c2ccccc2)oc1NC(=O)c1ccccc1,0,16,-1,8,1,-3,x,x,x,x
Cc1ccccc1CC1(CO)CCCN(C(=O)c2ccoc2)C1 (stereo not given),1,x,x,x,2,x,x,x,x,x
Cc1[nH]c2ccccc2c1SCc1ccccc1,15*,128*,2,-14,0,-3,103*,38*,13,7
O=C(Nc1ccc2c(c1)OCO2)c1n[nH]c(=O)c2ccccc12,9.8*,132*,-2,10,2,17,132*,43*,100*,40*
COc1ccc(N2CCN(C(C)C(=O)N3CCCC3)CC2)cc1 (stereo not given),2,1,0,15,0,18,x,x,x,x
O=C(Nc1ccc(Cl)cc1)c1ccc(-c2ccccn2)s1,4,-4,-2,26,x,26,x,x,x,x
O=C(Nc1nc2ccccc2[nH]1)C1CCCO1 (stereo not given),1,1,1,13,1,4,x,x,x,x
O=C(CSc1nnnn1Cc1ccccc1)Nc1ccc2c(c1)OCO2,-1,102*,2,-1,0,4,85*,94*,x,x
CCc1cc2c(=O)n(CCC(C)C)c(=S)[nH]c2s1,1,11,-2,24,1,10,x,x,x,x
NNc1nc2c(-c3ccc(Cl)cc3)nnn2c2ccccc12,8.2*,97*,-3,73*,5.8*,43,117*,16*,129*,37*
O=[N+]([O-])c1cccc(NC(=S)Nc2nc(-c3ccccc3Cl)cs2)c1,-2,87*,5,-12,-1,-3,56*,23*,x,x
O=C(/C=C\c1ccc(-c2ccccc2)o1)c1ccccc1,12*,23,-3,-28,-1,-19,x,x,67*,27*
CN(C(=O)c1cccc(NC(=O)Cc2ccc(NC(=O)C3CCCN(C(=O)CCc4ccccc4)C3)cc2)c1)C1CCCCC1 (stereo not given),-3,x,x,x,-5,x,x,x,x,x
O=C(Cc1ccccc1)Nc1cccc(N2C(=O)C=CC2=O)c1,9.0*,-1,-5,-70,0,-62*,x,x,3,7
Nc1c(-c2ccccc2)cnc2c(-c3ccccc3)cnn12,8.4*,-3,15,6,4.8*,-5,x,x,91*,35*
